Shiga toxin inh – blocks Shiga toxin action in Vero cells | actives 9.2% (n = 290,000) | Vero cells, Shiga toxin protein synthesis inhibition reporter | inhibition, % at 38.7 µM; in the data active = inhibition mostly above about 28%, no sharp cut-off; inactive = mostly below about 43%; note: 0% is about no effect
Cycloheximide cs – affects cycloheximide protein synthesis inhibition readout, counter-screen; cell reporter, cycloheximide protein synthesis inhibition counterscreen; max response, %; actives 12% (n = 300,000); AID 2314; in the data active = max response mostly above about 13%, no sharp cut-off; inactive = mostly below about 14%; note: read at 38.3 µM for the half of the compounds with a filed dose; 0% is about no effect
Vaccinia mCherry – inhibitors of vaccinia virus infection (mCherry reporter signal); Vaccinia virus mCherry reporter infection, fluorescence; Potency, µM (doses to about 36.5 µM), inactives show at the highest dose activity change, negative = inhibition, actives largely listed as inhibitors; actives 0.63% (n = 310,000); AID 720579; calls by dose curve; tested in A549 cells; note: potency is the fitted concentration of half-maximal effect; % is set by controls: 0 for no effect and ±100 for the full control effect; nearly all actives have a fitted effect of over 35% in size
Vaccinia Venus – inhibitors of vaccinia virus (Venus reporter); Vaccinia virus Venus reporter expression, fluorescence; Potency, µM (highest dose often 36.5 µM), inactives show top-dose activity change, negative = inhibition, most hits filed as inhibitors; actives 0.46% (n = 330,000); AID 720580; calls by dose curve; tested in A549 cells; note: potency is the fitted concentration of half-maximal effect; % is set by controls: 0 for no effect and ±100 for the full control effect; nearly all actives have a fitted effect of over 30% in size
MARV entry inh – Marburg virus entry inhibition. Marburg virus pseudotyped entry inhibition, cell reporter. Potency, µM (top dose mostly 37.8 µM), without a hit: at the highest dose activity change, negative = inhibition, usual class: inhibitors. actives 1.8% (n = 300,000); calls by dose curve; tested in HEK293 cells; note: potency is the fitted concentration of half-maximal effect; % is set by controls: 0 for no effect and ±100 for the full control effect
LASV entry inh – inhibitors of Lassa virus binding or cell entry. Lassa virus pseudotype entry inhibition, cell reporter. Potency, µM (highest dose often 37.9 µM), inactives show top-dose activity change, negative = inhibition, hits mostly inhibitors. actives 1.2% (n = 300,000). AID 540256; calls by dose curve; tested in HEK293 cells; note: potency is the fitted concentration of half-maximal effect; % is set by controls: 0 for no effect and ±100 for the full control effect; nearly all actives have a fitted effect of over 50% in size
* hit, by the source's call; i = inactive; ? = inconclusive; . = no result shown; + = active, no number; [ ] = dose if it differs, or a comment. This is one part of a sample in which hits are shown more often than they occur.

SMILES | Shiga toxin inh | Cycloheximide cs | Vaccinia mCherry | Vaccinia Venus | MARV entry inh | LASV entry inh
COc1cc(C(=O)O[C@@H]2CC3CC[C@]2(C)C3(C)C)ccc1O | 29.1* | 23.2 | . | . | . | .
C/C(=N\NC(=O)c1ccc(F)cc1)c1cccc(NC(=O)c2ccco2)c1 | 63.8 | 14.1 | -14.7% | -9.7% | -0.6% | -10.6%
Cc1cc(/C=C(\C#N)C(=O)NC2CCCCCC2)c(C)[nH]1 | 45.9 | 35.3* | -1.3% | -9.0% | ? | -4.1%
O=c1c2ccccc2nc2c3ccccc3c(Cl)nn12 | 10.6 | 1.2 | . | . | . | .
O=C(COc1ccccc1[N+](=O)[O-])c1ccccc1 | 25.2 | 24.9* | -2.2% | 6.7% | -13.8%[46.1 µM] | -4.4%
CN1CCN(C(=O)c2cc3c(c(-c4cccc(C#CC(C)(C)O)c4)n2)[C@@H](CCO)N(S(=O)C(C)(C)C)C3)CC1 (some centres undefined) | . | . | 46.6% | 4.3% | . | .
CCc1ccc(Sc2cc(C(=O)NCCCN3CCCC(C)C3)c3ccccc3n2)cc1 (centres undefined) | . | . | -4.7% | -10.9% | . | ?
O=S(=O)(Nc1cccc(-c2ccc(N3CCCCCC3)nn2)c1)c1ccc(C(F)(F)F)cc1 | 40.8* | 30.8* | i | -14.0% | ? | ?
O=C(Nc1nc(-c2ccc(Br)cc2)ns1)c1ccc(F)cc1 | . | . | -6.4% | -18.8% | 10.6%[46.1 µM] | -1.6%[46.1 µM]
CCCC[C@H](CCC(=O)Nc1ccc(C(=O)OC)cc1)C(=O)O | . | . | . | . | 17.7%[46.1 µM] | .
COc1ccc2nc(NN=C(C)c3ccccn3)cc(C)c2c1 | . | . | 1µM* | ? | ? | ?
O=C(NN=C1CCCCCC1)c1c[nH]c2ccccc12 | + | 11.9 | i | 4.6% | 1.4% | -5.6%
COc1cc(OC)cc(-c2nc3ccccc3c(=O)o2)c1 | 14.4 | -2.9 | . | -3.7% | -1.3% | 5.7%
C#CCOCCOCCOCCNc1nc(N2CCN(C(=O)CCCCCCCCCCNC(=O)Cn3cc(CCCCCN)nn3)CC2)nc(N2CCN(C(=O)CCCCCCCCCCNC(=O)[C@@H]([C@H](C)O)n3cc(C)nn3)CC2)n1 | . | . | ? | 10µM* | . | .
CCC(C)NC(=O)c1sc2nc(C)c(C(=O)Nc3ccc(C)cc3C)c(-c3ccc(Br)cc3)c2c1N (centres undefined) | . | . | -14.5% | -6.0% | ? | 7.2%[46.1 µM]
O=C(CSCc1ccc(F)cc1)Nc1ccc(F)cc1 | 19.3 | 16.8 | i | -14.1% | -1.3% | 1.9%
O=C(/C=C/[C@H]1O[C@@H](n2cnc3c(NC(=O)c4ccccc4)ncnc32)[C@H](O)[C@@H]1O)NCC1CCCO1 (some centres undefined) | . | . | 10.0% | 2.0% | . | .
Cc1ccc(-n2nc(CO)c(C(=O)NCCCCc3ccccc3)n2)cc1C | . | . | -0.6% | -4.8% | -2.6%[46.1 µM] | 5.5%[46.1 µM]
O=C(CCN1CCc2ccccc2C1)Nc1ccc2c(c1)OCO2 | 0.4 | -2.3 | . | . | 3.6% | 18.0%
CSc1ncc(C(=O)Nc2cc(C)ccc2C)c(C)n1 | -5.4 | -3.2 | . | . | . | .
COc1ccc(-c2nc(SCC(=O)Nc3ccc4c(c3)OCCO4)c(-c3ccc(F)cc3)[nH]2)cc1OC | . | . | -16.2% | -26.7% | ? | ?
CCN1CCCC1CN(Cc1cc2ccc(C)cc2[nH]c1=O)C(=S)Nc1cccc(OC)c1 (centres undefined) | -12.8 | -2.1 | -4.2% | ? | 10µM* | ?
COc1ccc(C(=O)Nc2ccnn2C2CCN(C(=O)c3cccnc3)CC2)cc1 | 60.5* | 30.1* | -7.7% | -6.7% | 12.8% | 2.9%
C/C(=N\NC(=O)c1ccc2c(c1)OCO2)c1ccc2c(c1)OCO2 | 62.2* | 34.8* | -8.7% | -6.1% | 16.0%[46.1 µM] | ?
CCn1ncc(/C=N/NC(=O)c2ccc3c(c2)OCO3)c1C | 22.7 | 3.8 | -0.8% | ? | ? | ?
SMILES | Shiga toxin inh | Cycloheximide cs | Vaccinia mCherry | Vaccinia Venus | MARV entry inh | LASV entry inh
Clc1cccc(Cl)c1Cn1ccc(C2CC2)n1 | 63.5* | 40.6* | i | -15.4% | 15.4%[46.1 µM] | 25.2%
O=C(NCc1ccc(F)cc1)c1cc2ccccc2o1 | 31.9 | 14.1* | i | 0.0% | 6.3%[46.1 µM] | 4.5%[46.1 µM]
Cc1csc2nc(COc3ccc(NC(=O)COc4ccccc4F)cc3)cc(=O)n12 | . | . | -23.1% | -27.8% | 6.8%[46.1 µM] | -4.1%[46.1 µM]
Cc1[nH]cnc1CSCc1ccc(F)cc1 | 31.3* | 49.2* | i | -16.5% | ? | ?
Cc1ccc(SC[C@H](CC(C)C)N2CCN(CCc3ccccc3)CCC2=O)cc1 | 42.8* | 52.2* | i | -11.0% | . | .
Cc1cccnc1NC(=O)Nc1cccs1 | 35.3 | 23.8 | . | . | 10.2% | 21.8%
O=C(CSc1n[nH]c(=O)n1Cc1ccco1)N1CCOCC1 | -5.6 | 15.7* | i | -2.1% | 2.6%[46.1 µM] | 15.2%
C(=C\c1ccnc2ccccc12)/c1ccc(N2CCOCC2)cc1 | . | . | 163.2% | 178.5% | . | .
CCC(=O)Nc1nc2ccccc2n1Cc1ccccc1Cl | -3.4 | 0.7 | . | . | . | .
CCNc1c(NC(=O)c2ccc3c(c2)OCO3)c(=O)oc2ccccc12 | 1.3 | 10.0 | . | . | . | .
CN=c1scc(-c2ccccc2F)n1/N=C(\C)c1cccnc1 | 148.5* | 48.0* | ? | -20.1% | ? | ?
CCOc1ccc(/C=C/c2nc(C#N)c(N(C)C)o2)cc1 | . | . | ? | -25.6% | 6.6%[46.1 µM] | 21.1%[46.1 µM]
Cc1nc(CN(C)C(=O)CC2C(=O)NCCN2Cc2ccc(-c3ccccc3)cc2)cs1 (centres undefined) | 25.6* | 18.2 | -26.4% | -12.1% | 9.7% | -16.9%
COC(=O)c1[nH]c2ccccc2c1NC(=O)c1c(F)cccc1F | 10.9 | 7.0 | . | . | . | .
O=C(CSc1nc2ccccc2[nH]1)N=Nc1c(O)[nH]c2ccccc12 | 0.0 | 16.7* | i | -11.5% | 7.3% | 18.5%
COc1ccc(CNC[C@@H](CCCCN(C)Cc2ccc(OC)cc2)N2C[C@H](c3ccccc3)N(CCc3ccc(Cl)c(Cl)c3)C(=O)C2=O)cc1 | -25.0 | -10.0 | ? | 22.4µM* | . | .
Cc1ccc2nc(NC(=O)c3ccc(NS(=O)(=O)c4cccs4)cc3)sc2c1 | 14.7 | 29.0* | -23.5% | -18.2% | ? | 5.7%
COc1ccc(C(=O)NNC(=O)C23CC4CC(CC(C4)C2)C3)c(OC)c1 | 41.2 | 21.1* | -8.1% | -8.3% | 18.6%[46.1 µM] | 24.5%
CCc1ccc(C(=O)NC(=S)Nc2ccc3c(c2)OCCO3)cc1 | 71.8* | 41.3* | i | -14.7% | -26.8% | ?
CC(=O)Nc1ccc(Nc2nc(-c3sc(C)nc3C)cs2)cc1 | 52.6 | 11.1* | -13.0% | -12.6% | -39.6% | ?
Cc1cccc(-c2nc(SCc3cc(=O)c4cccc(F)c4[nH]3)n[nH]2)c1 | . | . | -16.9% | -11.7% | . | -11.5%[46.1 µM]
Cc1ccc(C(=O)NCC(=O)Nc2ccc3c(c2)CCC3)cc1 | . | . | i | 11.1% | ? | 28.1%[46.1 µM]
Cc1ccc(-c2c(CN3CCN(c4cc(C)ccc4C)CC3)csc2C)cc1 | . | . | i | -11.7% | . | 12.8%[46.1 µM]
COc1nc(C)ccc1-c1noc(-c2ccncc2)n1 | 24.9 | 22.7* | . | . | -0.6% | 2.9%
Cn1cncc1C#Cc1ccc2cc(CCO)oc(=O)c2c1 | . | . | -5.6% | -11.1% | . | .
C/C(=N/NS(=O)(=O)c1ccc(Cl)cc1)c1cccc(NC(=O)c2ccncc2)c1 | -0.9 | 5.7 | -17.0% | -9.4% | 0.2% | -8.1%
COc1ccc(C(=O)N2CCN(C(=O)COc3ccccc3)CC2)cc1OC | . | . | 1.2% | -0.7% | 1.5%[46.1 µM] | 22.7%[46.1 µM]
